Assay outcomes deposited in PubChem BioAssay by Sanford-Burnham Center for Chemical Genomics.
Rows were chosen to be rich in hits. Some 4% of all compounds tested hit in one or more screens of this group.
KKLEB tox = CF airway cell cytotoxicity counter-screen | KKLEB CF airway cells viability, ATPlite luminescence, overnight; hits give low values; cells stimulated with P. aeruginosa culture filtrate | activity change (cytotoxicity), % at 5 µM | actives 0.36% (n = 360,000);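 active = corrected activity change at or below -50% at 5 µM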
HIF-2a block = inhibitors of HIF-2a. 786-0 RCC cells HIF-2a reporter, luciferase luminescence, overnight. inhibition, % at 18.8 µM. actives 0.72% (n = 360,000). AID 624352;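 active = inhibition of the luminescence signal of 40% or more relative to plate controls, in a single-dose primary screen at 18.75 µM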
TWEAK Fn14 block = inhibitors of TWEAK-Fn14 interaction signaling | TWEAK-stimulated Fn14 reporter cells, luciferase luminescence, 8 h | inhibition, % at 10 µM | actives 2% (n = 360,000); in the data active = inhibition above about 50%
TROY NFkB inh = blocks TROY-dependent signaling in reporter cells. Q293 LMP1-TROYcd NF-kB luciferase reporter, 4 h. inhibition, % at 10 µM. actives 0.98% (n = 360,000). AID 1347056;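 active = compounds whose plate-normalised and pattern-corrected inhibition of the luciferase reporter signal at the single screening dose is 50% or more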
Peg3 prom inh = Peg3 promoter activity inhibition | AID 588405 | HeLa PEG-Prom luciferase reporter, luminescence, overnight | inhibition, % at 20 µM | actives 1.7% (n = 360,000);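 active = inhibition of at least 50% at 20 µM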
CF NFkB block = inhibitors of cystic fibrosis induced NF-kB; actives 0.86% (n = 360,000); AID 588850; KKLEB NF-kB-GFP reporter, PAF-induced, GFP fluorescence overnight; inhibition, % at 5 µM;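 active = at least 50% inhibition at 5 µM, scaled per plate between neutral and stimulator controls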;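 note: PAF is a Pseudomonas aeruginosa culture filtrate used as stimulus; plate controls were PAF-stimulated DMSO wells for no effect and unstimulated DMSO wells for full effect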
The depositor's hits bear a star; / = not tested or not shown.

SMILES	KKLEB tox	HIF-2a block	TWEAK Fn14 block	TROY NFkB inh	Peg3 prom inh	CF NFkB block
CCCCN1CC(N2CCN(CCO)CC2)CS1(=O)=O (centres undefined)	19	-2	-10	-5	-24	-56
Cc1ccc(C)c(N2CCN(C(=O)CCC(=O)Nc3nnc(C(F)(F)F)s3)CC2)c1	1	2	11	15	12	14
Cn1nc(-c2ccccn2)nc2c(=O)n(C)c(=O)nc1-2	-99*	71*	102*	57*	105*	100*
COc1cc(OC)cc(C(=O)NC(=S)NNC(=O)[C@H]2C[C@@H]2c2ccccc2)c1	-4	9	-9	-20	28	19
Cc1cccc2sc(NNC(=O)c3cc(-c4cccs4)nc4ccccc34)nc12	-12	6	88*	47	56*	33
CC/C=C\[C@H](O)[C@H](O)C1=C(C)C(=O)[C@]2(O1)C(=O)N[C@@](OC)(C(=O)c1ccccc1)C2O (some centres undefined)	-9	9	69*	46	10	26
Cc1ccc(-n2c(SCC(=O)O)nc3sc4c(c3c2=O)CCCC4)cc1	14	17	10	0	8	-19
CC[C@@]1(C(=O)OC)N[C@H](CN(C)C(=O)c2ccc(C(C)(C)C)cc2)[C@@H]2C(=O)N(Cc3ccccc3)C(=O)[C@@H]21	5	-6	13	15	44	14
O=C(Nc1nccs1)c1cccc(N2C(=O)c3cccc4c([N+](=O)[O-])ccc(c34)C2=O)c1	-5	9	85*	/	110*	-1
C[C@@H](NCCCn1ccc(NC(=O)OCc2ccccc2)nc1=O)c1cccc2ccccc12	-7	1	6	2	71*	-9
CN(CC(=O)Nc1ccccn1)S(=O)(=O)c1ccc(Cl)cc1	-2	1	-3	-2	5	4
CCC(C)Nc1nc(Cl)nc(N(C#N)CN2C(=O)c3ccccc3S2(=O)=O)n1 (centres undefined)	-10	20	4	18	15	15
CCOc1ccc(-n2c(C)cc(C(=O)CCl)c2C)cc1	-27	20	4	3	111*	41
CSCC[C@H](NC(=O)[C@H](Cc1ccccc1)n1c(=O)[nH]c2ccccc2c1=O)C(=O)N1CCC[C@H]1C(=O)O	22	2	-7	7	-5	-12
O=C(Cc1cccc(C(F)(F)F)c1)Nc1ccccc1	13	-13	2	-23	-10	-17
Cc1nc2c(-c3ccc(F)cc3)c(C)[nH]n2c(=O)c1Cl	-9	19	3	2	2	26
Cc1cc(N2CCCC2)nc2ccc(NC(=S)NCCCN3CCC(C)CC3)cc12	-1	18	-83	-15	98*	-24
O=C(N/N=C/c1coc2ccccc2c1=O)c1ccccc1Br	2	14	58*	21	-2	44
CC(=O)OCCN1C(=O)c2ccc(-c3nc4ccccc4c(=O)o3)cc2C1=O	15	5	-1	30	12	-11
COc1ccc(CCNS(=O)(=O)c2ccc(C3CNC(=O)C3)cc2)cc1OC (centres undefined)	8	6	-10	-7	-3	-1
CC1=CCCC(C)(C)C1/C=C/C(C)=N/NC(=O)c1ccncc1 (centres undefined)	6	14	-14	6	19	-3
N=c1n(CC(=O)c2cccc([N+](=O)[O-])c2)c2ccccc2n1Cc1ccccc1	-16	5	-9	-4	58*	14
COc1ccc2c(c1)c(CC(=O)NCc1cc([N+](=O)[O-])ccc1O)c(C)n2C(=O)c1ccc(Cl)cc1	-15	5	43	62*	33	25
Cc1nnc(SCC(=O)N(C2CCCCC2)C2CCS(=O)(=O)C2)n1C (centres undefined)	2	6	5	-12	-18	13
COc1ccccc1N=C(C)C1=C(O)CC(c2ccccc2)CC1=O (centres undefined)	-5	13	-5	-1	9	53*
SMILES	KKLEB tox	HIF-2a block	TWEAK Fn14 block	TROY NFkB inh	Peg3 prom inh	CF NFkB block
CC(=O)N(/N=C1\Sc2ccccc2C1=O)c1ccccc1C	0	-276	19	-47	-273	-34
C=CCN=C(NC#N)SCC(=O)c1cccc(OC)c1	-20	-178	20	-24	-172	61*
Cc1ccc(SCC(=O)OC(C)C(=O)N2CCc3ccccc32)cc1 (centres undefined)	-5	5	-21	4	-13	-17
C[C@]12C=CC(=O)C=C1CC[C@@H]1C2C(O)C[C@@]2(C)C1CC[C@]2(O)C(=O)COC(=O)CCC(=O)NC(CC(=O)O)C(=O)O (some centres undefined)	44	23	-23	34	-13	77*
O=C(NC(=S)Nc1cccc(NC(=S)NC(=O)c2ccccc2)c1)c1ccccc1	2	-128	50	12	-166	12
CCOC(=O)c1c(NC(=S)Nc2ccc(Cl)cc2)sc(C)c1C	-4	-1	4	-16	14	6
COc1ccc(NC(=S)NNc2ccc([N+](=O)[O-])cc2S(=O)(=O)Nc2ccc(C)cc2C)cc1	-29	-4	37	29	52*	46
CCN(Cc1ccc2c(c1)OCO2)C(=O)CSc1nc(C)nc2sc(C)c(C)c12	-20	15	13	57*	38	16
N=NC(=O)c1ccccc1Nc1c(O)[nH]c2ccccc12	-28	-108	53*	6	-141	-17
Clc1ccc(-n2ncc3c(NCCN4CCOCC4)ncnc32)cc1	-2	-2	83*	67*	-64	1
Cc1ccc(-c2cc[n+](Cc3ccccc3)cc2)cc1	5	20	8	13	28	-1
CCOc1cc(N2CCCC2)ccc1[N+](=O)[O-]	4	4	-10	13	6	-8
COc1ccccc1C(=O)NNC(=O)C12CC3CC(CC(C3)C1)C2	4	23	-12	-4	28	-2
O=S(=O)(c1cc(Cl)ccc1Cl)N1CCc2ccccc21	-7	27	-2	14	27	4
O=C(N/N=C/c1ccncc1)c1cc([N+](=O)[O-])cc([N+](=O)[O-])c1	1	7	-25	-2	2	4
COc1ccc(-c2cc(C(=O)Nc3cc(Br)ccc3O)no2)cc1	-10	-77	-27	0	-95	22
CCOc1ccc(-c2nnc(N3CCCCC3)c3ccccc23)cc1	-15	-7	-9	59*	17	8
CN(C)CCCN=c1cc(-c2ccccc2)oc2ccc(Cl)cc12	-4	-251	-22	-78	100*	-20
O=C(Oc1ccc(C(=S)N2CCC(O)CC2)cc1)c1ccc(Cl)cc1	-1	4	-29	57*	0	-22
COc1cccc(C(=O)NC(=S)Nn2cnnc2)c1OC	22	9	57*	4	-9	-5
CSc1ccc(NC(=O)NCCCN2CCC(Cc3ccccc3)CC2)cc1	-6	7	-8	-21	66*	0
CCC(C)NC(=O)Nc1ccc(Br)cc1 (centres undefined)	8	-145	-7	-27	-117	2
